# FBPA coupling cs = qHTS Assay for Inhibitors of Fructose-1,6-bisphosphate Aldolase from Giardia Lamblia: Coupling assay counterscreen; coupling enzyme system counterscreen, AmpLite Red fluorescence; activity change, negative = inhibition, % at 58.2 µM, hits read low; actives 0.67% (n = 290,000); AID 2472, 2010; in the data active means activity change below about -30%
#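 Coupling enzymes only (glyceraldehyde-3-phosphate) + compound, at 57.5 uM final, 10 min RT; add substrate/coupling/AmpLite Red mix, 20 min RT; fluorescence ex 525/em 598 nm. Actives flag coupling-system interference.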
# G9a block = qHTS Assay for Inhibitors of Histone Lysine Methyltransferase G9a; Histone-lysine N-methyltransferase EHMT2 (Homo sapiens), Q96KQ7; G9a H3K9 monomethylation, AlphaScreen, 2 h; Potency, µM (top dose mostly 102 µM), for the others: at the top dose activity, negative = inhibition, usual class: inhibitors; actives 8.8% (n = 350,000); further: potency means the concentration at half of the fitted maximal effect; nearly all actives have a fitted effect of over 75% in size
# Target sequence (Q96KQ7 913-1193 limits assumed): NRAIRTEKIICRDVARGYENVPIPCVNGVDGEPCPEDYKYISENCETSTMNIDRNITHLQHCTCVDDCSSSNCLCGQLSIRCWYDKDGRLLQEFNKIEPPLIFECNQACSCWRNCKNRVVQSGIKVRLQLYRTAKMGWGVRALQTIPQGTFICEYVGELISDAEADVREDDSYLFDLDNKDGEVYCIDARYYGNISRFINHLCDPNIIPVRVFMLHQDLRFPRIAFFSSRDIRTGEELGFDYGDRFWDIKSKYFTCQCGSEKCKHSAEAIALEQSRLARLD
#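 Using a bead-based AlphaScreen, monomethylated H3K9 product from 2 h room-temperature reactions (G9a 20 nM, peptide 500 nM, SAM 20 uM) was detected with 0.5 ug/mL rabbit anti-H3K9me1 antibody.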
# Tau ThT inhib = qHTS for Inhibitors of Tau Fibril Formation, Thioflavin T Binding; Microtubule-associated protein tau (Homo sapiens), P10636; recombinant tau K18 P301L, heparin-induced fibrillization, ThT fluorescence; Potency, µM (highest dose often 57.4 µM), inactives show top-dose activity, negative = inhibition, actives largely listed as inhibitors; actives 2.1% (n = 270,000); AID 1460, 2008; further: potency means the concentration at half of the fitted maximal effect; nearly all actives have a fitted effect of over 55% in size
# Target sequence (P10636 561-689 P618L limits assumed): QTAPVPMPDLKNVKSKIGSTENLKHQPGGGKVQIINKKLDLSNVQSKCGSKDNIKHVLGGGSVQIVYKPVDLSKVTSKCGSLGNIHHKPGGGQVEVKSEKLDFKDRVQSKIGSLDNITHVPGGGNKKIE
#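 Fibril formation assay: tau K18 P301L at 15 uM with trace Alexa 594 label, heparin inducer 20 uM, pH 7 sodium acetate buffer, 37 C for 6 hr; endpoint ThT signal.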
# Tau fluor cs = Counterscreen qHTS for Inhibitors of Tau Fibril Formation, Fluorescence Polarization; tau K18 P301L Alexa594 fluorescence, heparin fibrillization; Potency, µM (doses to about 57.7 µM), for the others: at the top dose activity change, negative = decrease; actives 0.93% (n = 280,000); AID 1463, 2008; further: potency means the concentration at half of the fitted maximal effect; nearly all actives have a fitted effect of over 55% in size
#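 Human tau K18 P301L (15 uM unlabeled, 0.24 uM Alexa 594-labeled) in 100 mM sodium acetate pH 7 with 20 uM heparin, 6 hr at 37 C. ThT 30 uM added, 1 hr ambient; Alexa 594 FP and total fluorescence read at 555/632 nm.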
# Sfp PPTase inh = qHTS Assay for Inhibitors of Bacillus subtilis Sfp phosphopantetheinyl transferase (PPTase). Biochemical Sfp PPTase activity, qHTS. actives 3.5% (n = 310,000). Potency, µM, inactives show largest response in the series, negative = inhibition, actives largely listed as inhibitors. 4'-phosphopantetheinyl transferase ffp (Bacillus subtilis), Q9F4F7;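 further: the enzyme is Sfp with the accession as filed and its product quenches rhodamine fluorescence; potency means the concentration at half of the fitted maximal effect; 0% = enzyme reaction without inhibitor and -100% = no enzyme wells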
#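 Step 1, compound plus 15 nM Sfp-PPTase, 15 min, room temperature. Step 2, add rhodamine-CoA (5 uM) and BHQ-2-YbbR (12.5 uM). Step 3, read 525/598 nm fluorescence at 0 and 30 min.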
# Tau fibril FP = qHTS for Inhibitors of Tau Fibril Formation, Fluorescence Polarization | AID 1468, 2008 | actives 0.39% (n = 280,000) | Potency, µM (doses to about 57.7 µM), for the others: top-dose activity, negative = inhibition, actives largely listed as inhibitors | K18 P301L tau heparin fibrillization, Alexa594 FP, 6 h; further: potency means the concentration at half of the fitted maximal effect; nearly all actives have a fitted effect of over 55% in size
#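 Steps: dispense K18 P301L tau (15 uM plus 0.24 uM Alexa 594 tracer, final) in pH 7 sodium acetate; add compound; add heparin (20 uM final); incubate 6 hr, 37 C; add ThT (30 uM final); after 1 hr ambient, read FP.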
# Numbers without * were called inactive; ? = inconclusive; . = not tested or not shown; ! = not active in a repeat; [ ] = another dose, or the depositor's remark. Sampled rows, rich in hits. Any-hit rate of the full collection: about 11%. Unless noted, the call rests on the fitted dose curve; in most records, active means well fitted curve in the direction sought with a large enough effect; inconclusive means small, poorly fitted or top-dose-only effect, or another doubt; inactive means no such curve, though single readings can be large; an effect the other way counts as inactive or inconclusive. Unless noted, on the % scale 0 is the no-effect control and ±100 the full control effect.
SMILES,FBPA coupling cs,G9a block,Tau ThT inhib,Tau fluor cs,Sfp PPTase inh,Tau fibril FP
COc1cc(/C=C2\SC(c3ccccc3)=NC2=O)cc(Cl)c1O,1,-157%[59 µM],4.5µM*,?,7.9µM*,?
COc1ccc(C2=NN(c3ccccc3)C(=O)/C2=C\c2ccc(O)c(OC)c2)cc1,12,16µM*,?,?,5%,?
CCCCn1cnc2c(c(-c3ccccc3)c(-c3ccccc3)n2Cc2ccco2)c1=N,12,.,-19%,-8%,?,-3%
CCOc1ccc(NC(=O)N2CC=C(c3c[nH]c4ccccc34)CC2)cc1,.,-39%[59 µM],4.5µM*,16µM*[quencher],.,-8%
O=S(=O)(c1ccc2oc(=S)[nH]c2c1)N1CCOCC1,.,1.3µM*,.,.,.,.
CC1CCN(c2ccccc2NC(=S)NC(=O)c2ccc(-c3cccc([N+](=O)[O-])c3)o2)CC1,1,-40%,-14%,-17%,-6%,3%
CCOc1cc(C(=S)N2CCCCC2)ccc1OS(=O)(=O)c1ccc(Cl)cc1,3,-14%,-7%,-17%,13%,-2%
COc1ccc(OC)c(Nc2nc(-c3sc(NC(=O)CC(C)C)nc3C)cs2)c1,-3,8.9µM*,?,13µM*[quencher],5%,-5%
COCCNC(=O)c1ccccc1NC(=O)Cc1ccccc1,0,11%,3%,2%,18%,-8%
CCOc1ccc(-c2nc(S(=O)(=O)c3ccccc3)c(N3CCOCC3)o2)cc1,1,50µM*,?,1%,?,-9%
CCOC(=O)c1cccc(NC(=O)CC2C(=O)N(c3ccccc3)C(=O)N2Cc2ccco2)c1 (centres undefined),.,-38%[59 µM],7%,-11%,.,0%
CN(Cc1ccccc1)C(=O)Cn1c(=O)c2cccn2c2cccnc21,.,-5%,.,.,8%,.
CCN(C(=O)CCc1nc(-c2ccc(C)cc2)no1)c1cc(C)ccc1C,.,21%[59 µM],?,-14%,.,-5%
O=C(NCc1ccc(Cl)cc1)C1CCN(c2nnc(N3CCCC3=O)s2)CC1,4,34%,.,.,18%,.
COc1cccc(/C=N/Nc2ccnc(=O)[nH]2)c1O,-2,15%,.,.,15%,.
CCCN1CCc2c(sc(NC(=O)CCS(=O)(=O)c3ccccc3)c2C(N)=O)C1,1,?,.,.,0%,.
O=C(/C=C/c1ccco1)NCCCN1CCOCC1,1,2%[12.7 µM],-5%,3%,5%,-3%
CC1=NOC(=O)/C1=C/c1ccc(-c2ccc(Cl)cc2)o1,1,4.5µM*,18µM*,?,32µM*,-8%
O=C1CCN(Cc2ccccc2)CCN1[C@H](CO)c1ccccc1,4,.,.,.,4%,.
COc1ccc(-c2cc3ccc(O)c(CN4CCN(CCO)CC4)c3oc2=O)cc1OC,.,-1%[59 µM],8%,-8%,.,-3%
c1ccc(CSc2ncn[nH]2)nc1,-1,45µM*,3%,6%,10%,2%
Cc1csc(NC(=O)CSc2nc3ccccc3c3c2CCCC3)n1,6,28µM*,-15%,-20%,-8%,-13%
CCOCC(=O)Nc1nc2ccc(OCC)cc2s1,4,-25%[12.7 µM],-19%,-1%,11%,13%
NS(=O)(=O)c1ccc(NC(=O)c2ccc(S(=O)(=O)N3CCc4ccccc43)cc2)cc1,2,32µM*,-3%,?,6%,?
COC/C=C/C1=CC2=CC(=O)C(C)(OC(=O)c3cnc4ccccc4n3)C(=O)C2=CN1CCc1ccccn1 (centres undefined),-1,.,-4%[11.5 µM],-12%[11.6 µM],19%,1%[11.6 µM]
SMILES,FBPA coupling cs,G9a block,Tau ThT inhib,Tau fluor cs,Sfp PPTase inh,Tau fibril FP
CS(=O)(=O)c1ccc2nc(NC(=O)CN3CCN(Cc4ccccc4)CC3)sc2c1,3,13µM*,-12%,-13%,10%,-7%
COC(=O)CCCC1=CC2=C(c3ccccc3)C(=O)C(C)(OC(=O)C3CCCC3)C(=O)C2=CN1Cc1ccco1 (centres undefined),-10,1%[12.7 µM],?,3%[11.6 µM],56µM*!,4%[11.6 µM]
COc1ccc(NC(=S)Nn2cnnc2)cc1OC,-1,4µM*,?,-15%,20µM*,-14%
Cc1cc2c(c(=O)o1)[C@@H](O)[C@H]1O[C@@H]1C2=O,0,.,?,?,5%,?
CCn1c(-c2csc(-c3ccccc3)n2)n[nH]c1=S,1,1.4µM*,?,4%,-1%,6%
CC(C)CCNC(=O)C1CCN(Cc2cccc(OCc3ccccc3)c2)CC1,0,.,.,.,-29%,.
COc1ccc(C2(C(=O)c3ccccc3)C(=O)c3ccccc3C2=O)cc1,-1,.,14µM*,?,45µM*,?
COC(=O)/C=C1/S/C(=N/NC(=O)c2ccccc2C)NC1=O,0,2µM*,-10%,-6%,-5%,1%
COCCCN1C(=O)C(O)=C(C(C)=O)C1c1cccc(F)c1 (centres undefined),0,50µM*,-6%,1%,-14%,-3%
O=C(CSc1n[nH]c(-c2ccncc2)n1)Nc1ccccc1C(F)(F)F,-2,25µM*,.,.,-14%,.
O=C(NC(=S)NNC(=O)[C@H]1C[C@@H]1c1ccccc1)c1cccc(F)c1,1,16µM*,-8%,2%,32µM*,-1%
Cc1ccc(OCC(=O)c2cc(C)c(C)cc2C)c([N+](=O)[O-])n1,-5,?,16µM*,?,-21%,?
CCC1=NN2C(=N)/C(=C\c3ccc(OCc4cc(=O)n5nc(CC)sc5n4)c(OC)c3)C(=O)N=C2S1,2,?,11µM*,-22%,9%,-11%
CC(C)C[C@H](NC(=O)C1OC1C(=O)O)C(=O)NCCCCN=C(N)N (some centres undefined),.,-1%[59 µM],1%,0%,.,?
COc1ccc(-c2nc3n(n2)C(c2ccccc2OC)C(C(=O)Nc2cccnc2)=C(C)N3)cc1 (centres undefined),.,45%[59 µM],-11%,-24%,.,9%
N#Cc1ccc(Cn2c(-c3ccc(F)cc3)noc2=O)cc1,-1,-3%[0.501 µM],.,.,25%,.

# High-throughput results from PubChem BioAssay.
